The values that follow come from PubChem BioAssay AID602449 (Sanford-Burnham Center for Chemical Genomics, 2012).

Broadly, the inhibition is the drop in the measured response relative to a control, in per cent.

Molecules are shown by their SMILES. Out of some 360,000 compounds screened, about 5,000 (1.4%) were called active.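 How the source made its calls: active means inhibition of 50% or more, scaled per plate between neutral and stimulator controls; inactive means the rest.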 The sample as a whole holds a higher share of actives than the screen did.

This assay in a line: mitochondrial permeability transition pore inhibitors, primary screen, biochemical, isolated mouse mitochondria, absorbance (AID 602449).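 Further: 0% = DMSO wells given calcium and 100% = 1 mM EGTA wells.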 The note with it: Ca2+ swelling absorbance, 30 min, at 10 µM, active compounds read high.
For the molecule `CNC(=O)c1ccsc1NC(=O)c1ccc(S(=O)(=O)N2CCc3ccccc32)cc1`, the inhibition was 0.6% (inactive).

In the case of `CC(NC(=S)Nc1ccccc1)C(c1cccs1)N1CCOCC1` (configuration not stated), the inhibition was 0.1% (inactive). Under `COc1ccc(S(=O)(=O)N[C@@H]2C=C[C@@H](CC(=O)N3CCc4ccccc4C3)O[C@@H]2CO)cc1` stands 0.4% (inactive); under `CCSc1nsc(NC(=O)Nc2cccc(C(C)=O)c2)n1`, 87.2% (active); under `CCc1nc2ccc(C(=O)NCCNC(C)=O)cn2c1N(CC)Cc1cccc(Br)c1`, -0.2% (inactive). Consider `Cn1c(=O)c2c(nc(CN3CCOCC3)n2Cc2ccccc2)n(C)c1=O`, for which the inhibition is 0.1% (inactive). `O=C(Nc1ccccc1)Nc1nc2ccccc2s1`: the inhibition is 96.5% (active). With `CCC(C)(C)NC(=O)CN(C(=O)C(=O)Nc1ccc2c(c1)OCCO2)C(C)(C)CC` the figure was -1% (inactive); with `CCO[C@H]1OC(C(=O)O)=C[C@@H](C2CCCCC2)[C@@H]1CCCO`, -1.5% (inactive). With `O=C(COC(=O)c1cnccn1)Nc1ccc(Cl)cc1C(F)(F)F` the figure was -0.1% (inactive); with `CCCS(=O)(=O)NC(=O)C1(C)CCCN(C(=O)c2ccnc(Cl)c2)C1` (configuration not stated), -0.3% (inactive); with `CN(CC(=O)Nc1ccc(OC(F)(F)F)cc1)C(=O)C1CCC1`, -0.8% (inactive). In the case of `O=C(CN(Cc1ccccc1)C(=O)c1ccc2c(c1)OCCO2)NCc1ccc2c(c1)OCO2`, the inhibition was -5.6% (inactive). Consider `Cc1nnc(NC(=O)Cn2c(=O)sc3ccccc32)s1`, for which the inhibition was -2.7% (inactive). With `Cc1ccccc1OCCOc1ccc([N+](=O)[O-])cc1/C=N/n1cnnc1`, the inhibition was 3.3% (inactive). Turning to `CCCCN(C)C(=O)C1CCN(Cc2ccccn2)CC1`, the inhibition is -1% (inactive). With `Cc1ccccc1C1CC(c2cccs2)=NN1S(C)(=O)=O` (configuration not stated) the figure was -0.3% (inactive); with `COc1ccc(NC(=O)Nc2ccc3nsnc3c2)cc1`, 87.9% (active); with `CCOC(=O)c1oc2c(CN3CCN(C)CC3)c(O)ccc2c(=O)c1-c1ccc(Br)cc1`, 9.1% (inactive). With `O=C(NCCc1ccccn1)c1ccc(COc2ccccc2)o1` the figure was -1.4% (inactive). As for `Cn1c(SCC(=O)N/N=C/c2ccc(O)c(O)c2)nc2ccccc21`, the inhibition is 2.9% (inactive).

In the case of `CCN(CC)CCNCC(=O)Nc1ccc(Oc2ccccc2)cc1`, the inhibition is 1.8% (inactive). Under `FC(F)(F)c1cccc(NC(=S)Nc2cccc(Cl)c2)c1` stands 97.6% (active). As for `CCCCCN(C(=O)NC(=O)Nc1ccccc1C)S(C)(=O)=O`, the inhibition was 7.5% (inactive). For the molecule `Cc1ccc(NC(=S)NC(NC(=O)Cc2cccc3ccccc23)C(Cl)(Cl)Cl)cc1` (configuration not stated), the inhibition is 55.5% (active). Under `O=C1N=C2SCCN2/C1=C\c1c(Cl)cccc1Cl` stands -0.2% (inactive); under `CCOc1ccc(S(=O)(=O)NCCCn2ccnc2)cc1NC(C)=O`, -0.5% (inactive). Under `C=C(C)c1cccc(C(C)(C)NC(=O)NCCN(CC)CC)c1` stands 1.1% (inactive); under `CC(=O)c1ccc(NC(=O)Nc2ccc([N+](=O)[O-])cc2C)cc1`, 94.4% (active); under `O=C(Nc1ccccc1)c1ccccc1Br`, -0.9% (inactive). With `COc1cccc(NC(=O)CN(C)C(=O)CSCc2nc3scc(-c4cccs4)c3c(=O)[nH]2)c1` the figure was -0.9% (inactive).

On to `NC1=NC[C@@H](Cc2ccc(O)cc2)N1CC1CCCCC1`, for which the inhibition was 0.7% (inactive). `CCCN(CC1COc2ccccc2O1)C(=S)Nc1ccc(C)cc1` (configuration not stated): the inhibition was 2.3% (inactive).

`CC(C)C(=O)N1c2ccccc2NC2=C(C(=O)CCC2)C1c1ccc(N(C)C)cc1` (configuration not stated): the inhibition is 0.8% (inactive).

Consider `O=C(Cn1nnc2ccccc2c1=O)NCc1ccc(Cl)cc1`, for which the inhibition was -0.4% (inactive).

Take `Nc1ccc(OCC(O)C[n+]2ccc(CCS(=O)(=O)[O-])cc2)cc1` (configuration not stated): the inhibition was -2.1% (inactive). Under `CCCCCOC(=O)NCCOC(=O)Nc1ccc(C(=O)OCC)cc1` stands 62.1% (active); under `O=C(CCC(=O)N1CCN(S(=O)(=O)c2ccc(Cl)cc2)CC1)NCc1cccc(C(F)(F)F)c1`, -2.6% (inactive). For the molecule `CCCC(=O)N1CCC1(C)C(=O)Nc1ccc(-n2cncn2)cc1` (configuration not stated), the inhibition was -1.3% (inactive). With `COc1ccc(NC(=O)CN(C)C(=O)c2cc(C3CC3)nn2-c2ccccc2)cc1` the figure was -0.5% (inactive); with `O=C(NCCOc1ccccc1F)Nc1ccc(Br)cc1`, 87.9% (active); with `CCOC(=O)CNC(=O)/C=C/c1c(Cl)cccc1Cl`, 0.6% (inactive). For the molecule `O=S(=O)(Nc1ccc(O)c2ccccc12)c1ccc(OC(F)(F)F)cc1`, the inhibition was 34.9% (inactive). `Cc1ccc(NC(=O)Nc2nnc(-c3ccncc3)s2)cc1`: the inhibition was 77.2% (active). Under `C=CCn1c(N)cc(=O)nc1SCC(=O)Nc1cccc2ccccc12` stands 0.1% (inactive); under `COc1ccc(OCCCC(=O)Nc2nnc(C3CCCO3)s2)cc1` (configuration not stated), 1.4% (inactive). Turning to `Cc1nn(C)cc1CNC(=O)Nc1ccc(Cl)cc1`, the inhibition is 92.2% (active).

As to `Cc1cccc(COc2ccccc2/C=N/Nc2ccc([N+](=O)[O-])cc2)c1`, the inhibition was 69.1% (active).

`CCOC(=O)N1CCN(C(=O)c2ccc(CN(c3ccc(C)c(C)c3)S(C)(=O)=O)cc2)CC1`: the inhibition is 5.2% (inactive). With `O=C(NCc1ccccc1Cl)NC(=O)c1csc([N+](=O)[O-])c1` the figure was 1% (inactive); with `Cc1cc(C)c(NC(=O)c2oc3ccccc3c2COc2ccccc2)c(C)c1`, 1.5% (inactive). Under `CCCCN1C(N)=NC[C@@H]1Cc1ccccc1` stands -0.6% (inactive). Under `CC(C)(C)c1ccc(S(=O)(=O)N2CCN(C(=O)c3ccc4c(c3)C(=O)N(Cc3ccncc3)C4=O)CC2)cc1` stands 32.6% (inactive); under `CC(=O)c1c(C)[nH]c(C(=O)CN2C(=O)NC(C)(C)C2=O)c1C`, -0.1% (inactive); under `O=C(Nc1ccc(OC(F)(F)F)cc1)c1ccc2c(c1)no[n+]2[O-]`, 82.5% (active). For the molecule `CC(=O)c1cccc(NC(=O)c2cc(C)nn2-c2ccccc2)c1`, the inhibition is -1.3% (inactive). Under `CC(C)CC(=O)N/C(N)=N/c1nc2ccccc2s1` stands 81.8% (active); under `CCOC(=O)CNC(=O)CSc1ncccc1-c1nc2ccccc2[nH]1`, 0% (inactive).

As to `O=C(NC1CCCC1)C1c2ccccc2OCC(=O)N1CC(F)(F)F` (configuration not stated), the inhibition is -0.2% (inactive). For `O=S(=O)(Nc1ccccc1)c1ccc(NS(=O)(=O)c2cccs2)cc1`, the inhibition was -0.1% (inactive). Turning to `COC(=O)c1ccc(Sc2ccc(F)cc2)c(N)c1`, the inhibition was -3% (inactive).

As for `O=C(Nc1cccc(C(F)(F)F)c1)c1ccc(N2CCNCC2)c([N+](=O)[O-])c1`, the inhibition was 69.8% (active). With `COc1ccc(-c2onc(C)c2-c2ccc3c(c2)OCCO3)c(O)c1` the figure was 3.2% (inactive). As to `Cc1ccnc(NC(=O)CCC(=O)N(CC(=O)NCc2ccccc2)Cc2ccco2)c1`, the inhibition is -0.3% (inactive).

Take `CC1(C)Cc2c(cnn2-c2cccc(F)c2)C(NC(=O)c2cc[n+]([O-])cc2)C1` (configuration not stated): the inhibition was -0.8% (inactive).

`CN(CC(=O)Nc1cccc(F)c1)C(=O)C1=COCCO1`: the inhibition is -2.6% (inactive).

With `Cc1nnc(SCC(=O)N2CCOCC2)[nH]c1=O`, the inhibition was 26.4% (inactive).

For the molecule `COc1ccc(NC(=O)CN(C)S(=O)(=O)c2ccccc2)cc1OC`, the inhibition is -0.5% (inactive).

For the molecule `Cc1cc(C)c2c(Cn3ccnc3)cc(=O)oc2c1`, the inhibition was -1.5% (inactive). Take `COc1cc(CC(=O)Nc2nc(-c3ccc(F)c(F)c3)cs2)cc(OC)c1OC`: the inhibition is 105% (active). In the case of `COc1ccc(NC(=O)CCCN2C(=O)C(c3ccccc3)Oc3cccnc32)cc1` (configuration not stated), the inhibition is 1.6% (inactive). For the molecule `O=c1[nH]c(/C=C/c2cccc(Br)c2)nc2ccccc12`, the inhibition was 2.1% (inactive).

`COc1ccc2oc(C(=O)N(CC(C)C)C3CCS(=O)(=O)C3)c(C)c2c1` (configuration not stated): the inhibition was -1.1% (inactive). With `O=C(CSc1nc(=O)n2ccccc2n1)Nc1ccc2c(c1)OCCO2` the figure was -1.6% (inactive); with `O=c1c(-c2ccc3c(c2)OCCO3)c(C(F)(F)F)oc2cc(O)cc(O)c12`, 89.4% (active); with `O=S1(=O)CC(NCc2ccccc2)C(Nc2ccc(Cl)cc2)C1` (configuration not stated), -0.2% (inactive). In the case of `COc1ccc(C(=O)c2c(C)oc3cc([N+](=O)[O-])c(O)c([N+](=O)[O-])c23)cc1`, the inhibition is 3.3% (inactive). Under `Cc1ccc(C2CCN(C(=S)Nc3cccc(Cl)c3)C2)cc1` (configuration not stated) stands 14.6% (inactive); under `COc1cccc(NC(=O)CN(C)C(=O)CSC(=S)N2CCCC2)c1`, -0.1% (inactive); under `Cc1ccc(S(=O)(=O)N2CCOCC2)cc1NC(=O)COC(=O)c1cnccn1`, -1% (inactive).

On to `O=S(=O)(Nc1ccccc1N1CCOCC1)c1ccc(Cl)s1`, for which the inhibition was -0.7% (inactive). Under `COc1cc(OC)cc(C(=O)NCC(=O)OCc2csc(-c3ccccc3)n2)c1` stands -4.3% (inactive); under `CN1CCC[C@@H]1CCO[C@](C)(c1ccccc1)c1ccc(Cl)cc1`, 78% (active). Take `CCOC(=O)N1CCC(Nc2c(NCCCN3CCN(c4ccc(OC)cc4)CC3)c(=O)c2=O)CC1`: the inhibition was 2.4% (inactive).

Take `CCOC(=O)c1cc(NC(=O)c2cccnc2)ccn1`: the inhibition was -0.2% (inactive). In the case of `Fc1cccc2ncnc(OCc3ccccc3)c12`, the inhibition is 0.3% (inactive). Regarding `COC(=O)CNC(c1ccccc1Cl)c1cc(Br)ccc1NC(=O)CCN1CCOCC1` (configuration not stated), the inhibition is -1% (inactive). As to `N#C[C@]1(S(=O)(=O)c2ccccc2)C[C@@H]2ON=C(c3cccc(Br)c3)[C@@H]2C1`, the inhibition was 72.4% (active).

With `COCCCNC(=O)CN1C(=O)CSc2ccc(S(=O)(=O)N3CCOCC3)cc21`, the inhibition is 2.1% (inactive). Under `Cc1cccc(C(=O)OCC(=O)NC(C)C2CC3CCC2C3)c1O` (configuration not stated) stands 0.9% (inactive); under `CC1CC(C)CN(CCOc2cccc3ccccc23)C1` (configuration not stated), -1.7% (inactive). Regarding `CC1=C/C(=N\OS(=O)(=O)c2ccccc2)C=CC1=O`, the inhibition is 103% (active).
